# Source: the supplement of paper PMC8728848
# The sample as a whole holds a higher share of the strongest signals than the screen did.
# Key:
# Test in all cases: glycan array binding signal (z-score within array); higher = stronger binding
# Settings in all cases: glycan notation: IUPAC condensed, linker removed
# [1] = molecular target: Fuc(a1-2)Gal(b1-3)GalNAc(b1-4)[Neu5Ac(a2-3)]Gal(b1-4)Glc
# Outline: (§1)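 Negative Z-scores can be read as non-binding. The Z-score is calculated within each array and then averaged across arrays of one protein sequence at different concentrations or buffers and across linkers. Arrays, 3228 in all, were curated from the Consortium for Functional Glycomics database and kept only where the protein sequence was available.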
# [2] = molecular target: Fuc(a1-2)Gal(b1-3)GlcNAc6S
# Outline: as §1
# [3] = molecular target: Fuc(a1-2)Gal(b1-3)[Fuc(a1-4)]GlcNAc
# Outline: as §1
# [4] = molecular target: Fuc(a1-2)Gal(b1-4)GlcNAc(b1-2)[Fuc(a1-2)Gal(b1-4)GlcNAc(b1-4)]Man(a1-3)[Fuc(a1-2)Gal(b1-4)GlcNAc(b1-2)Man(a1-6)]Man(b1-4)GlcNAc(b1-4)GlcNAc
# Outline: as §1
# [5] = molecular target: Fuc(a1-2)Gal(b1-4)GlcNAc(b1-6)GalNAc
# Outline: as §1
# [6] = molecular target: Fuc(a1-2)Gal6S(b1-4)Glc6S
# Outline: as §1
# [7] = molecular target: Fuc(a1-2)[Gal(a1-3)]Gal(b1-4)GlcNAc(b1-2)Man(a1-3)[Fuc(a1-2)[Gal(a1-3)]Gal(b1-4)GlcNAc(b1-2)Man(a1-6)]Man(b1-4)GlcNAc(b1-4)[Fuc(a1-6)]GlcNAc
# Outline: as §1
# [8] = molecular target: Fuc(a1-2)[Gal(a1-3)]Gal(b1-4)GlcNAc(b1-3)[Fuc(a1-2)[Gal(a1-3)]Gal(b1-4)GlcNAc(b1-6)]GalNAc
# Outline: as §1
# [9] = molecular target: Fuc(a1-2)[Gal(a1-3)]Gal(b1-4)GlcNAc(b1-6)GalNAc
# Outline: as §1
# [10] = molecular target: Fuc(a1-2)[Gal(a1-3)]Gal(b1-4)[Fuc(a1-3)]Glc
# Outline: as §1
# [11] = molecular target: Fuc(a1-2)[GalNAc(a1-3)]Gal(b1-3)GlcNAc(b1-3)GalNAc
# Outline: as §1
# [12] = molecular target: Fuc(a1-2)[GalNAc(a1-3)]Gal(b1-4)[Fuc(a1-3)]GlcNAc
# Outline: as §1
# [13] = molecular target: Fuc(a1-2)[GalNAc(a1-3)]Gal(b1-4)[Fuc(a1-3)]GlcNAc(b1-3)GalNAc
# Outline: as §1
# [14] = molecular target: Fuc(a1-3)[Gal(b1-4)]Glc6S
# Outline: as §1
# [15] = molecular target: Fuc(a1-3)[Gal(b1-4)]GlcNAc(b1-2)Man(a1-3)[Fuc(a1-3)[Gal(b1-4)]GlcNAc(b1-2)Man(a1-6)]Man(b1-4)GlcNAc(b1-4)GlcNAc
# Outline: as §1
# Gal(a1-3)Gal = molecular target: Gal(a1-3)Gal
# Outline: as §1
# [16] = molecular target: Gal(a1-3)Gal(b1-3)GlcNAc(b1-6)GalNAc
# Outline: as §1
# Gal(b1-3)GalNAc = molecular target: Gal(b1-3)GalNAc
# Outline: as §1
# [17] = molecular target: Gal(b1-3)GalNAc(b1-3)Gal(a1-4)Gal(b1-4)Glc
# Outline: as §1
# [18] = molecular target: Gal(b1-3)GalNAc(b1-4)[Neu5Ac(a2-3)]Gal(b1-4)Glc
# Outline: as §1
# [19] = molecular target: Gal(b1-3)GlcNAc(a1-3)Gal(b1-4)GlcNAc
# Outline: as §1
# [20] = molecular target: Gal(b1-3)GlcNAc(b1-3)Gal(b1-4)Glc
# Outline: as §1
# [21] = molecular target: Gal(b1-3)GlcNAc(b1-3)Gal(b1-4)GlcNAc(b1-6)[Gal(b1-3)GlcNAc(b1-3)]Gal(b1-4)Glc
# Outline: as §1
# [22] = molecular target: Gal(b1-3)GlcNAc(b1-3)GalNAc
# Outline: as §1
# [23] = molecular target: Gal(b1-3)[Fuc(a1-4)]GlcNAc(b1-3)Gal(b1-4)[Fuc(a1-3)]GlcNAc
# Outline: as §1
# Gal(b1-4)Glc = molecular target: Gal(b1-4)Glc
# Outline: as §1
# [24] = molecular target: Gal(b1-4)GlcNAc(b1-2)Man(a1-3)[Gal(b1-4)GlcNAc(b1-2)Man(a1-6)]Man(b1-4)GlcNAc(b1-4)GlcNAc
# Outline: as §1
# [25] = molecular target: Gal(b1-4)GlcNAc(b1-2)Man(a1-3)[Gal(b1-4)GlcNAc(b1-2)Man(a1-6)][Gal(b1-4)GlcNAc(b1-4)]Man(b1-4)GlcNAc(b1-4)[Fuc(a1-6)]GlcNAc
# Outline: as §1
# [26] = molecular target: Gal(b1-4)GlcNAc(b1-2)Man(a1-6)Man(b1-4)GlcNAc(b1-4)GlcNAc
# Outline: as §1
binder,measurement,setting,value
Pwp5 ND (Candida glabrata) (protein) MGSSHHHHHHSSGLVPRGSHMASANPVPLTNVCYFPEEYPRQAGFRAITAGLASTILQGSVDELLNYSGLSSLTTQQTTTTTPNFQLPTLPLPTNVYGLTVVPLYLLVQLQGYFVPPVSGQYTFSLENTNDAAIIFFGNPSAFPCGDLSAWPQASADDITVTDGTFPSRTLFLKAGVAYPMRISYYNSLGSGNLAVSFTDPGGTKRTNWNGYIWRYNSCSTCTYT,glycan array binding signal (z-score),[1],-0.235
same,glycan array binding signal (z-score),[2],-0.214
same,glycan array binding signal (z-score),[3],0.311
same,glycan array binding signal (z-score),[4],2.82
same,glycan array binding signal (z-score),[5],3.91
same,glycan array binding signal (z-score),[6],2.41
same,glycan array binding signal (z-score),[7],0.284
same,glycan array binding signal (z-score),[8],-0.58
same,glycan array binding signal (z-score),[9],0.176
same,glycan array binding signal (z-score),[10],-0.527
same,glycan array binding signal (z-score),[11],0.59
same,glycan array binding signal (z-score),[12],-0.827
same,glycan array binding signal (z-score),[13],-0.156
same,glycan array binding signal (z-score),[14],3.45
same,glycan array binding signal (z-score),[15],1.55
same,glycan array binding signal (z-score),Gal(a1-3)Gal,-0.029
same,glycan array binding signal (z-score),[16],-0.579
same,glycan array binding signal (z-score),Gal(b1-3)GalNAc,-0.212
same,glycan array binding signal (z-score),[17],3.41
same,glycan array binding signal (z-score),[18],-0.51
same,glycan array binding signal (z-score),[19],-0.125
same,glycan array binding signal (z-score),[20],-0.276
same,glycan array binding signal (z-score),[21],-0.519
same,glycan array binding signal (z-score),[22],-0.596
same,glycan array binding signal (z-score),[23],0.251
same,glycan array binding signal (z-score),Gal(b1-4)Glc,-0.548
same,glycan array binding signal (z-score),[24],-0.247
same,glycan array binding signal (z-score),[25],-0.557
same,glycan array binding signal (z-score),[26],0.775
